Shown are actives, neighbours in structure and some others; about 5.9% of the full set was active somewhere.
NR0B1 inh: DAX1 (NR0B1) inhibitors, primary screen, cell-based, HEK293, Gal4-DAX1, luciferase luminescence | HEK293 Gal4-DAX1 luciferase reporter | inhibition, % at 6.75 µM | 340,000 tested, 0.99% active | AID 504766, 2011;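 active = inhibition above the mean over all tested compounds plus 3 SD, cut at about 4.2% in these data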;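 note: inhibition shows as a rise in luminescence from relieved DAX1 repression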
GAA850 FXN act: FXN promoter activators, primary screen, cell-based, luciferase luminescence, HEK293 lucGAA850; HEK293 lucGAA850 FXN promoter luciferase reporter, 24 h; percent of 10 µM SAHA response; 360,000 tested, 0.56% active; activation, % at 6 µM;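 active = activation above the average of all compounds screened plus 3 SD, cutoff fixed separately per campaign, cut at about 7.5% in these data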
HSP90 inh: HSP90 inhibitors, primary screen, cell lysate, luminescence | Heat shock protein HSP 90 (rabbit reticulocyte lysate; luciferase refolding) | Rabbit reticulocyte lysate, luciferase refolding luminescence, 3 h | inhibition, % at 5.6 µM | 290,000 tested, 0.91% active | AID 1789, 2009;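 active = inhibition above the screen-wide mean plus 3 SD, computed separately per campaign, cut at about 16% in these data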;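 note: inhibitors lower the luminescence because luciferase stays unfolded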
HSF1 activator: HSF-1 activators, primary screen, NIH3T3-HGL cells, MG132 stress, luminescence, single point; activation, % at 9 µM; 300,000 tested, 1.7% active; NIH3T3-HGL HSF-1 luciferase reporter, 8 h; 100% = twice DMSO control signal; AID 504408, 2011;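 active = mean replicate activation of at least 50% with a set share of replicates each reaching 50%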
HSF1 inh: HSF1 inhibitors in luciferase reporter cells, primary screen, cell-based, NIH3T3, luminescence; NIH3T3-HGL HSE-luciferase, MG132-induced, luminescence 8 h; active compounds read low; 300,000 tested, 0.77% active; AID 2098, 2009; activity change, negative = inhibition, % at 7.5 µM (by protocol);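 active = more than half of replicate wells show activity change below -50%, luminescence cut by over half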;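 note: luciferase reports HSF-1 transcriptional activity via heat shock element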
AHR act: AHR activators, primary screen, cell-based, luminescence, luciferase reporter, human; Aryl hydrocarbon receptor (Homo sapiens), P35869; AHR-responsive luciferase reporter cells; activation, % at 5 µM; 320,000 tested, 2.5% active; AID 2796, 2010; in the data active = activation above about 47%
Each line names hits and unclear results; the compound was inactive in the other large screens.

COc1cc(NC(=O)C/C(C)=N/NC(=O)Cc2ccc(Cl)cc2)c(OC)cc1Cl	AHR act 81.0
CCOC(=O)c1cc(-c2csc(N/N=C/c3ccccc3Cl)n2)on1	AHR act 50 (no result: HSF1 activator, HSF1 inh)
O=C(NC(=S)Nc1ccccc1O)c1ccc(-c2ccc(Cl)cc2)o1	AHR act 67
CC(=O)n1cc(/C=N/NC(=O)c2ccccc2O)c2ccccc21	NR0B1 inh 5.0
Cc1nn(CCOc2cccc(Cl)c2)c(C)c1[N+](=O)[O-]	none
Cc1cc2ncn(/N=C/c3ccc4c(c3)OCO4)c2cc1C	AHR act 55.1
COc1nc(NC(C)C)nc(N(C#N)CN2C(=O)c3ccccc3S2(=O)=O)n1	none
CC(C)(C)c1ccc2c(c1)N(CC(=O)O)C(=O)CO2	none
COc1ccc(/C=C2\CCCC3C2=NN(C(=O)CSc2ncn[nH]2)C3c2ccc(OC)cc2)cc1 (stereo unspecified)	none
CC(=O)Nc1cccc(NC(=O)c2ccccc2OCc2c(C)noc2C)c1	none (no result: HSP90 inh)
CC(C)Cc1cc(C(=O)N(C)C2CCCN(Cc3ccccc3F)C2)n(C)n1 (stereo unspecified)	none
Oc1cccnc1Sc1cccc(C(F)(F)F)c1	HSF1 activator 86 (no result: HSP90 inh)
COc1ccc(OC)c(N(C(=O)c2ccco2)C(C(=O)NC2CCCC2)c2cc(OC)c(OC)c(OC)c2)c1 (stereo unspecified)	none
Cc1csc(NC(=O)c2cc3c(s2)-c2ccccc2OC3)n1	AHR act 68
Cc1ccc2cccc(NC(=S)NC(=O)c3ccccc3)c2n1	AHR act 56
CCOCCCNC(=O)C(Cc1ccccc1)NS(=O)(=O)c1cccc2nsnc12 (stereo unspecified)	NR0B1 inh 4.5
Cc1sc2ncnc(NCc3cccnc3)c2c1C	AHR act 60.6
O=C(Nc1cccc(S(=O)(=O)NC2=NCCC2)c1)c1cc(=O)[nH]c2ccccc12	none (no result: HSP90 inh, HSF1 activator, HSF1 inh)
COc1ccc(/[N+]([O-])=C/c2ccco2)cc1	none (no result: HSP90 inh, HSF1 activator, HSF1 inh)
CC(C)(C)c1ccc(OCC(=O)N2CCCCCC2)c(Br)c1	HSF1 activator 69
Cc1cc(NC(=S)NC(=O)/C=C/c2ccc(S(=O)(=O)N3CCOCC3)cc2)ccc1Br	HSF1 activator 100.4
Cc1ccc(C(=O)NCCCc2ccccc2)c(Cl)c1	NR0B1 inh 5.1
Cc1nc(-c2ccc(O)c(O)c2)cs1	none
COc1cccc(-c2nc(-c3ccccc3)no2)c1	none
Cc1ccc(CS(=O)(=O)c2cn(CC(=O)Nc3ccon3)c3ccccc23)cc1	none (no result: HSP90 inh)
CC(=O)Nc1sc(N/N=C/c2ccccc2)nc1-c1ccc(C)cc1	NR0B1 inh 5.0
CC(C)(C)c1ccc(-c2nnc(N)s2)cc1	AHR act 63
CC1(C)Cc2nc3sc(C(=O)O)c(N)c3cc2CS1	none (no result: NR0B1 inh, GAA850 FXN act)
Cc1nnsc1C(=O)N1CCCC(C)(C(=O)NS(=O)(=O)C2CC2)C1 (stereo unspecified)	none (no result: NR0B1 inh, HSP90 inh, HSF1 activator, HSF1 inh, AHR act)
Cc1nc(CC(=O)Nc2nccs2)cs1	none
COc1ccc(/C=C/C(=O)Nc2nonc2NC(C)=O)cc1	AHR act 49
Cc1cc(Cl)cc2c1NC(=O)[C@]21[C@@H]2C(=O)N(Cc3ccccc3)C(=O)[C@@H]2[C@@H]2CCCN21	none
Cc1cc2nc(-c3ccc(=O)[nH]c3)n(Cc3ccccc3)c2cc1C	AHR act 78.8
CCOCCCNC(=O)CN1C(=O)/C(=C/c2ccccc2)Sc2ccccc21	none
COc1cc2nc(NC(=O)c3ccc(Cl)cc3)sc(=O)c2cc1OC	HSF1 activator 57
COc1ccc(C(=O)NCCCNC(=O)c2ccccn2)cc1Br	none
C/C(=N\NC(=O)c1ccc(Cl)cc1)c1ccccn1	none
COc1ccc2[nH]c(N=Nc3ccccc3C)c(O)c2c1	AHR act 65
CN1CCN(C(=O)/C=C/c2ccc3c(c2)OCO3)CC1	none
c1ccc(SC23CC4CC(CC(C4)C2)C3)nc1	none (no result: HSP90 inh, HSF1 activator, HSF1 inh, AHR act)
CC1CCCN(C(=O)NC2CC(=O)N(c3ccc4c(c3)OCCO4)C2)C1 (stereo unspecified)	none (no result: HSP90 inh)
Nc1ccccc1C(=O)N=Nc1[nH]c(N)c2ccccc12	AHR act 61
O=C(Nc1ncc(Cc2ccccc2Cl)s1)C1CCCO1 (stereo unspecified)	HSF1 activator 75
CC(C)C(=O)Nc1cccc(C(=O)Nc2ccc(S(=O)(=O)Nc3nccs3)cc2)c1	none
COc1ccccc1C(=O)Nc1ccc2[nH]ncc2c1	none (no result: AHR act)
Cc1ccccc1-c1nnc(-c2ccccc2)o1	none
CC(C)c1ccc(/C=C/C(=O)O)cc1	NR0B1 inh 4.3 (no result: HSF1 activator, HSF1 inh)
O=C(CSc1nc2ccccc2[nH]1)N=Nc1c(O)[nH]c2ccccc12	AHR act 53
COc1ccc(-c2nc(SCC(=O)NC3CCCC3)c(-c3ccc(OC)cc3)[nH]2)cc1	AHR act 48.9
C(=N\C(/N=C/c1ccco1)c1ccco1)/c1ccco1	HSF1 activator 81
CC(Cc1ccccc1)C(=O)Nc1ccc(Br)cc1 (stereo unspecified)	none
Fc1ccc(COc2ccc(C(=S)N3CCCC3)cc2)cc1	NR0B1 inh 4.3
CC(=C/c1ccccc1)/C=N/n1c(-c2ccco2)n[nH]c1=S	none
OC(c1ccc(F)c(F)c1)c1ncc(-c2ccccc2F)[nH]1 (stereo unspecified)	none (no result: NR0B1 inh, HSP90 inh, HSF1 activator, HSF1 inh, AHR act)
COc1ccc(Cl)cc1NC(=O)C/C(C)=N/NC(=O)c1ccccc1[N+](=O)[O-]	none
COc1ccc2c(c1)C1=NN(/C(C)=C/C(C)=O)C(c3cccc(F)c3)C1CC2 (stereo unspecified)	HSF1 activator inconclusive, AHR act 97
COc1ccc(CCNC(=O)C2CCC(=O)N(C3CCCCCC3)C2)cc1 (stereo unspecified)	none
CCC(C)(O)c1cnc(CC(C)C)c(=O)n1O (stereo unspecified)	none (no result: NR0B1 inh, HSP90 inh, HSF1 activator, HSF1 inh, AHR act)
Cc1nonc1C1CCCN1Cc1cn[nH]c1-c1ccc(-c2ccccc2)cc1 (stereo unspecified)	HSF1 activator 62
COc1ccc(-c2[nH]c(-c3ccc(SC)cc3)nc2SCC(=O)Nc2nccs2)cc1	AHR act 52.4
COc1cc(/C=C/CO)ccc1O[C@@H]1O[C@H](CO)[C@@H](O)[C@H](O)[C@H]1O	NR0B1 inh 4.7 (no result: HSP90 inh)
Cc1cc(C)c2c(N)c(-c3nc4ccccc4[nH]3)sc2n1	NR0B1 inh 5.0, HSF1 activator 73.2, AHR act 55.4
COc1ccc(NC(=O)Nc2ccc(N3CCOCC3)c3nonc23)c(OC)c1	none
CCOC(=O)c1[nH]c(C)c(C(=O)NCc2ccc(C)cc2)c1C	none
Cc1ccc(OCC(=O)N2CCCCC2)c(Br)c1	none
Cc1ccc(NC(=O)COC(=O)[C@H](C)N2C(=O)C3CC=CCC3C2=O)cc1S(=O)(=O)N(C)C (stereo partly specified)	HSF1 activator 68

Bioassay records as filed in PubChem BioAssay.
